Experimental data from the supplement of paper PMC11417369.
± gives the standard deviation of the averaged measurements. The full ranking holds about 25,000 sequences; the median of “ln(normalized median fluorescence intensity)” is about 10, and the highest 2% start at about 12. Only a selection was taken, and the highest values are over-represented in it overall.

Tested on: PfAP2-G AP2 domain (GST-tagged)
Experiment: gcPBM binding intensity (ln(normalized median fluorescence intensity)); higher = stronger DNA binding
In short: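 In this array assay, P. falciparum DNA-binding domains with a GST tag, expressed in E. coli, were applied for 1 h to primer-extended double-stranded 36-bp intergenic genomic probes and negative controls on an Agilent 4 × 180k array. Bound protein was visualised with Alexa488 anti-GST antibody at 488 nm. Binding intensity is the highest Masliner-normalised natural-log median intensity across replicate spots of either probe orientation.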

Row | Sequence | gcPBM binding intensity (ln)
1 | AGATAAAATATATACACACACATAAATACGTACAAA [CACACA_site1086] | 11.8 ± 1
2 | TTTTTAATATATAAAGATAATAATAAATAAAATTCA [CACACA_negctrl_site657] | 9.46 ± 0.12
3 | TGACATATAAAATATTCACACACAAGTTATAGTTCT [CACACA_site9209] | 9.74 ± 0.11
4 | AAAAAAAAAAAAAAAAGTACATATATTATATATATA [XGTACX_site2983] | 11.3 ± 0.93
5 | TATAATTATATTTGGAGTACAAATTTTTTTTTTTTT [XGTACX_site7494] | 11.5 ± 0.9
6 | TATACAATATTTATAACACACATATTTATATAAACT [CACACA_site6932] | 9.885 ± 0.078
7 | TATATTAAAAAAGAGGTGCATTCGTAAGAGGTTAAA [GTGCAC_site9720] | 10.05 ± 0.064
8 | GATTTATACAAATATGTACACACTAATTATATATTA [CACACA_site8045] | 11.5 ± 0.87
9 | ATATATATATCTAATTGTACATATTTTATAAATAAG [XGTACX_site4840] | 11 ± 0.52
10 | TAAAGAAAAAAATGTTGTACTTTATGAAACATATTT [XGTACX_site412] | 11.2 ± 0.79
11 | AAGTTATTTATATATACACACAAATATAAATAATAT [CACACA_site1228] | 9.97 ± 0.014
12 | TATAAATAGAGGAAGCGTACATATATATATATATAT [XGTACX_site4993] | 11.3 ± 1
13 | AAAAAAAAAACAAATACACACGCACCCAAAAAAAAA [CACACA_site8166] | 10.5 ± 0.26
14 | ACATTTTTGGTTTTAGTGCAATATGAATTATTTTAT | 10.12 ± 0.078
15 | ATCTCTTAAATTTTACGTACTTATTTTATCTTCTTA [XGTACX_site8877] | 11.2 ± 0.67
16 | ATACATATATAAATACGTACATATATAATTATATAT [XGTACX_site8178] | 11.6 ± 0.93
17 | TTGTAATTATTAAACACACACAAAATATATATAATA [CACACA_site2523] | 10.3 ± 0.18
18 | TATAATAAAATATTTTGTACGTATATTTTAATATTT [XGTACX_site2582] | 11.2 ± 0.72
19 | GATAATAATAAGTGTACACATATATTTAGAAGAGTA [CACACA_site4245] | 11.5 ± 0.85
20 | AAACAACATGGACACGCACACACAAAAAAAGCATGC [CACACA_site73] | 11 ± 0.48
21 | TTTATATACAAAAATGCACACGAAAAGTAATATATA [CACACA_site9387] | 10.28 ± 0.049
22 | ATCATAAAAGTATACACACATACATACATATGTACA [CACACA_site2641] | 10.8 ± 0.45
23 | TTTTATTTTTTAGTAGTACACACTTTTTGTACCTTT [CACACA_site599] | 11.8 ± 1

Row | Sequence | gcPBM binding intensity (ln)
24 | AGTTTAAATTAAATTACACACTACGAATAATATATT [CACACA_site7811] | 9.895 ± 0.007
25 | AATTAGATGGATAAATGTACATAATGTGAATATATT [XGTACX_site86] | 11 ± 0.4
26 | TTCTATATTATATATGCATGTGTTATTCTTATTTTC [TGCATGCA_site92] | 9.87 ± 0.057
27 | CTACACACTTATAAATGTACAGGATTTAAGTATATG [XGTACX_site8245] | 10.9 ± 0.49
28 | TATATATATATATAATGTACAGAAAAAAAAAAAAAA [XGTACX_site6141] | 10.8 ± 0.86
29 | ATTTTTCTAAAATACTGTACAAAGGTGCATAAAAAG [XGTACX_site4425] | 11 ± 0.64
30 | CATAAAAATGGATACACACACATAATATATATATAT [CACACA_site3619] | 10.2 ± 0.3
31 | TATAATATTCCTTTTTAACACACATATGAACAAATA [CACACA_site7932] | 10.1 ± 0.18
32 | ATATTTATACATAAATGTACTTTTATATATTTAATA [XGTACX_site3020] | 11.1 ± 0.8
33 | CACAAACAAAAACACACACACACACCGACAAAAATG [CACACA_site5362] | 10.5 ± 0.38
34 | TTCTTTTTAAATTACACACACATATAAATATGTATA [CACACA_site7618] | 10.04 ± 0.071
35 | TACAGACATACATACACACATACATACAGACATACA [CACACA_site1941] | 10.1 ± 0.3
36 | TTTGATTTTAATGTGTGTACACATTTATTTATATAA [XGTACX_site4806] | 11.8 ± 1.2
37 | TATAAATAAATGCGTACACACTAATAAAAAAAAAAA [CACACA_site4630] | 11.6 ± 1.1
38 | CGCCCACAGATATATACACACATATATAAATAAATA [CACACA_site6877] | 10.1 ± 0.3
39 | TTAAAATTATAATACGTACACACCTTATCTTTTTGG [CACACA_site278] | 11.5 ± 0.86
40 | GATAAAGTAAAAATATGTACATATATATTTTAAGTT [XGTACX_site6439] | 11.4 ± 0.78
41 | ATATTTTTTTTTTCGTGTACGCATAAATATATCTAA [XGTACX_site3360] | 11.6 ± 0.95
42 | TAAACAGATATATTTTGTACATATTGTATATTTTGT [XGTACX_site713] | 10.6 ± 0.28
43 | CCATATATTTGGTATAGTACTTTTTATTTTATTTCA [XGTACX_site8933] | 11.1 ± 0.5
44 | ATATATATATATAATGCACACATTATGAATTATGTA [CACACA_site3384] | 9.9 ± 0.42
45 | ATTAAATATATTTTGCGTACACAAAAAAATACGTTC [XGTACX_site3862] | 11.6 ± 0.97
46 | ATTCATAAAAAGAGGTGTACATTAATATAATATATA [XGTACX_site8283] | 11.5 ± 0.95

Row | Sequence | gcPBM binding intensity (ln)
47 | ATGCATATAACTACGTGTACAAATATACACAAATAC [XGTACX_site8811] | 11.4 ± 0.86
48 | CACAAATATACAAATACACACAAATATACACATATA [CACACA_site7176] | 10.2 ± 0.085
49 | CATAAAATTGTATTTTGTACACATTTTGTATACATT [XGTACX_site5705] | 11.4 ± 0.82
50 | AAAAAAAAAAAAAAAAGTACACAAATAGATTTATAT [XGTACX_site3727] | 11.6 ± 0.88
51 | AAATTATTATATATATGTACGTATAATGTATTTTGT [XGTACX_site2903] | 11.5 ± 1.1
52 | ATTATTTATTATTTCTGTACGTATAAAAATAACATT [XGTACX_site1671] | 11.7 ± 1.1
53 | TATATAATATATTAATGTACGTTATATGTATTCCTT [XGTACX_site6140] | 11.2 ± 0.81
54 | ATATGTATATATGTATGTACGTACAAATTGTTGTAA [XGTACX_site8832] | 11.7 ± 0.8
55 | TATAAAATATATATCTGTACGTATTTTATTTTTTAT [XGTACX_site6257] | 11.4 ± 0.88
56 | CTTAAATTGAAATGTTGTACAAAGTAAAAACAATGA [XGTACX_site2123] | 11.2 ± 0.86
57 | TATATAAAAATATGTTGTACGCATTTATAAATATAT [XGTACX_site3758] | 11.6 ± 0.98
58 | ATTTATATTACAAAAAGTACACACATAAATAAATAC [XGTACX_site1827] | 11.6 ± 0.92
59 | AAAAAAAATGAAAGGTGTACACATACAAACATAGAA [XGTACX_site3517] | 11.7 ± 0.88
60 | ATAAGCTCATGCAGGTGTACACAAAAAGAAAAAAAA [XGTACX_site2433] | 11.6 ± 0.81
61 | ATAAAAATAAAAAGATGTACGTATTTTTTTTTTTTT [XGTACX_site5329] | 11.6 ± 0.91
62 | CTATAATAGAAGTGTACACACATATTTATGTCTGTA [CACACA_site7462] | 11.7 ± 0.93
63 | TGGAATAAAAAAAGGAGTACAATTAATTATTCTTAA [XGTACX_site8299] | 11.8 ± 1.3
64 | AATTAATGGGTACATACACACATATATACATACATA [CACACA_site742] | 11.4 ± 1
65 | TTATATTTATTTATTTGTACATATTTTTTTTTATAT [XGTACX_site1669] | 11.2 ± 0.67
66 | AAAAAAAAAAAAAAAAGTACATATATATATAATTAT [XGTACX_site7836] | 11.7 ± 0.89
67 | TTTCTTGGGAGACATGCATGTACCAGAACAAAATAA [TGCATGCA_site272] | 10.9 ± 0.64
68 | TTTTAAATTTAGTGTAGTACACTTTTTTCAAATATA [XGTACX_site4659] | 11.7 ± 1.2
69 | AGCATAAACAATTTTTGAAAAAATATACACTCATAG [CACACA_negctrl_site890] | 9.935 ± 0.007

Row | Sequence | gcPBM binding intensity (ln)
70 | TATTTTGTTTTAAAAGTACACACTTTTAATTAGATT [CACACA_site1180] | 11.5 ± 1
71 | TAATAATAAAAAATACGTACATATTATTTATATATG [XGTACX_site853] | 11.4 ± 0.76
72 | TTAAGTAGTACATACACACACATATACAAAAAGAAA [CACACA_site3972] | 11.7 ± 1.2
73 | AATACAGATAATACAACACACAAGTAATATAAACCT [CACACA_site5900] | 9.975 ± 0.021
74 | GAATAAATAAGATACGTACACACATATACAAAATAT [CACACA_site3660] | 11.7 ± 1.1
75 | ATATATGTATATTTTTGTACGCATAAATATATTTTT [XGTACX_site827] | 11.3 ± 0.83
76 | TACATATTTTTTATGTGTACATATTTTTTATGTGTG [XGTACX_site444] | 11.5 ± 0.68
77 | ACTTTGCGTTAAAAGAGTACATAATATTTTTTTTTT [XGTACX_site7533] | 11.2 ± 0.73
78 | AAATTTAAATAATGTGCGCATCTTAATATATATAAG [GTGCAC_site9890] | 10.2 ± 0.13
79 | TAAAGGTAGATATATTGTACATACACACCTATATAA [XGTACX_site6865] | 10.9 ± 0.45
80 | TAAATAAATATATGTACACACACAAATATATACATA [CACACA_site8577] | 11.4 ± 0.73
81 | TATATATATATATGTTGTACTTTTAATTTAAATGTA [XGTACX_site4239] | 11.6 ± 0.94
82 | CAGTATTACATGAGGACACACACAAAAAAAATATAT [CACACA_site8156] | 11.3 ± 0.86
83 | ATAATTAAATAAAAAAGTACACATACATCATAATGC [XGTACX_site7656] | 11.5 ± 0.87
84 | AAATTACCCTTGTGTACACATATATTATCTGTATTA [CACACA_site4514] | 12 ± 1.4
85 | CCCCATTTATCTTAAGCATGCCATGGTTTTAGATAT [TGCATGCA_site24] | 10.6 ± 0.42
86 | AGCGTATTATACTGACGTACATTTTATGTAACTCCA [XGTACX_site2715] | 11.4 ± 1.1
87 | ATTTAAAAAATATATTGTACATATTTTATTATGTTT [XGTACX_site2984] | 11 ± 0.63
88 | ATAATAAATTCTACGCGTACAAAACCATGAACATTA [XGTACX_site7505] | 11.7 ± 1.1
89 | AATGTTAAAAATGAAAGTACATGGAATTTATTATTT [XGTACX_site4095] | 11 ± 0.56
